According to PubChem BioAssay (EPA / NIEHS):
Results filed as inconclusive are left out. Calls of active or inactive are those of the source. The calls were made as follows, unless noted: active = hit-call score of the fitted dose curve at least 0.9, where 1 is the maximum; inconclusive = response in the unintended direction; inactive = score below 0.9.

Assays:
[1] = read-out: xenobiotic metabolism (CYP1A2), CYP1A2 (gene 1544); test: CLD_CYP1A2_6hr: CellzDirect (CLD) Gene Expression Assay for xenobiotic metabolism (CYP1A2) at 6 hours (AID 2283663);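 as to AC50: potency is for induction meaning a rise in mRNA above DMSO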
How it was run: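 Primary human hepatocytes from two donor preparations, dosed daily with multiple concentrations in 0.2% DMSO and harvested at 6 h. CYP1A2 mRNA induction measured by chemiluminescent qNPA, gain of signal fitted against DMSO; cytotoxicity flagged morphologically.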

[2] = Tanguay_ZF_120hpf_TR_legacy: (Legacy) Oregon State University Tanguay Lab 120 Hour Post-fertilization zebrafish Assay for Touch Response (AID 2283667)
How it was run: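 Tropical 5D wild-type zebrafish embryos were exposed statically in sealed, foil-covered plates at 28C until 120 hpf, with 0.64% (vol/vol) final DMSO. Touch response was scored as present or absent; embryos that died were not scored.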

[3] = read-out: organic anion transporter (SLCO1B1), SLCO1B1 (gene 10599); test: CLD_SLCO1B1_6hr: CellzDirect (CLD) Gene Expression Assay for organic anion transporter (SLCO1B1) at 6 hours (AID 2283668);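 also: active means mRNA induction above DMSO baseline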
How it was run: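 Primary human hepatocytes dosed daily with test chemicals (multiple concentrations) in 0.2% DMSO vehicle; harvested at 6 h. SLCO1B1 mRNA quantified by qNPA chemiluminescence, fitted as gain-of-signal versus DMSO; cytotoxicity from phase-contrast morphology flagged alongside.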

[4] = CLD_ACTIN_24hr: CellzDirect (CLD) Gene Expression Assay for Baseline Control (Actin) at 24 hours (AID 2283670)
How it was run: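 Primary human hepatocytes dosed over multiple concentrations with 0.2% DMSO vehicle; actin mRNA measured at 24 h by qNPA chemiluminescence. Background control endpoint, fitted as gain of signal versus DMSO.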

[5] = read-out: glucuronosyltransferase (UGT1A1), UGT1A1 (gene 54658); test: CLD_UGT1A1_6hr: CellzDirect (CLD) Gene Expression Assay for glucuronosyltransferase (UGT1A1) at 6 hours (AID 2283672)
How it was run: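 Primary human hepatocytes from two donor preparations, dosed with fresh solutions in 0.2% DMSO, harvested at 6 h. UGT1A1 mRNA measured by qNPA chemiluminescence; induction fitted upward versus DMSO.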

[6] = CLD_ACTIN_6hr: CellzDirect (CLD) Gene Expression Assay for Baseline Control (Actin) at 6 hours (AID 2283676);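 also: active means increased actin mRNA relative to DMSO vehicle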
How it was run: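 Primary human hepatocytes dosed with fresh chemical solutions (vehicle 0.2% DMSO), harvested at 6 h. Actin mRNA quantified by quantitative nuclease protection assay with chemiluminescent read-out, as background control relative to DMSO.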

[7] = read-out: Cytochrome P450 2B6 (Homo sapiens) (UniProt P20813); test: CLD_CYP2B6_6hr: CellzDirect (CLD) Gene Expression Assay for xenobiotic metabolism (CYP2B6) at 6 hours (AID 2283677);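 also: actives raise CYP2B6 transcript above DMSO baseline so AC50 marks an inducer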
How it was run: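 Primary human hepatocytes dosed with chemicals at multiple concentrations, vehicle 0.2% DMSO; CYP2B6 mRNA induction measured 6 h after dosing by quantitative nuclease protection assay with chemiluminescence, gain of signal fitted relative to DMSO.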

[8] = CCTE_Padilla_ZF_144hpf_TERATOSCORE: (Legacy) CCTE's 144 Hour Post-fertilization zebrafish Assay Teratoscore, Padilla Lab (AID 2283679; active = hit-call score of the fitted dose curve at least 0.9, where 1 is the maximum; inactive = score below 0.9;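 as to AC50: zebrafish embryos with chorions exposed by immersion from 6-8 hpf to 5 dpf with daily renewal; teratogenicity score from eye scoring of death hatching and malformations at 144 hpf; higher score means more developmental defects relative to DMSO baseline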)
How it was run: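 Larvae scored by eye at 144 hpf for death, hatching and malformations after a day in clean Hanks'. Before that, daily-renewed exposure at 80 uM (0.4% DMSO, 26C) from roughly 6-8 hpf through 5 dpf, 4 embryos per chemical.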

[9] = read-out: Cytochrome P450 3A4 (Homo sapiens) (UniProt P08684); test: CLD_CYP3A4_6hr: CellzDirect (CLD) Gene Expression Assay for xenobiotic metabolism (CYP3A4) at 6 hours (AID 2283680)
How it was run: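 Primary human hepatocytes (two donor preparations) dosed; CYP3A4 mRNA harvested at 6 h and quantified by qNPA chemiluminescence. Gain of signal fitted against 0.2% DMSO vehicle; cytotoxicity flagged by phase-contrast morphology.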

[10] = read-out: Glyceraldehyde-3-phosphate dehydrogenase (Homo sapiens) (UniProt P04406); test: CLD_GAPDH_6hr: CellzDirect (CLD) Gene Expression Assay for Baseline Control (Glyceraldehyde 3-phosphate dehydrogenase) at 6 hours (AID 2283681);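 also: active means increased signal relative to DMSO vehicle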
How it was run: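 Primary human hepatocytes from two donor preparations, dosed at multiple concentrations with 0.2% DMSO vehicle; GAPDH mRNA measured 6 h after dosing by chemiluminescent quantitative nuclease protection assay (qNPA) on denatured lysates. Serves as background control; cytotoxicity annotated by morphology.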

[11] = read-out: ABC Transporter (ABCB1), ABCB1 (gene 5243); test: CLD_ABCB1_24hr: CellzDirect (CLD) Gene Expression Assay for ABC Transporter (ABCB1) at 24 hours (AID 2283684)
How it was run: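 Primary human hepatocytes, two donor preparations, dosed daily with fresh solutions; vehicle 0.2% DMSO; harvested at 24 h. ABCB1 mRNA measured by quantitative nuclease protection assay (chemiluminescence); morphology-based cytotoxicity annotated.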

[12] = system: Thyroperoxidase (TPO), gene 54314; test: CCTE_Simmons_AUR_rTPO: CCTE's Amplex UltraRed Assay for Thyroperoxidase (TPO) Inhibition, Simmons Lab (AID 2283662);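 also: potency for loss of signal meaning inhibition of peroxidase activity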
How it was run: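 Rat thyroid microsomes (5 ug protein) were incubated with test compound (8 concentrations, 5 nM–87.5 uM final, 0.5% DMSO), 25 uM Amplex UltraRed and 300 uM H2O2 in 200 mM phosphate buffer for 30 min at 37C in the dark; fluorescence read at 544/590 nm.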

[13] = CCTE_Simmons_CellTiterGLO_HEK293T: Viability Assessment in CCTE's Assays for Thyroperoxidase (TPO) Inhibition, Simmons Lab (AID 2283665)
How it was run: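 HEK293T, 10 000 cells/well, DMEM + 1% FBS; 8-pt titration 5 nM–87.5 uM [final], 0.5% DMSO; 24 hr, 37C, 5% CO2; CellTiter-Glo luminescence; n=3 biological replicates.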

[14] = read-out: HMG-CoA synthase (HMGCS2), HMGCS2 (gene 3158); test: CLD_HMGCS2_6hr: CellzDirect (CLD) Gene Expression Assay for HMG-CoA synthase (HMGCS2) at 6 hours (AID 2283682);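 also: actives raise HMGCS2 transcript above the 0.2% DMSO vehicle baseline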
How it was run: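 Primary human hepatocytes dosed daily with fresh chemical, 0.2% DMSO vehicle; HMGCS2 mRNA measured at 6 h by qNPA chemiluminescence. Gain of signal fitted against DMSO; cytotoxicity flagged from phase-contrast morphology.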

[15] = read-out: ABC Transporter (ABCB11), ABCB11 (gene 8647); test: CLD_ABCB11_6hr: CellzDirect (CLD) Gene Expression Assay for ABC Transporter (ABCB11) at 6 hours (AID 2283675);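 also: hits raise ABCB11 mRNA level so AC50 marks induction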
How it was run: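 Human primary hepatocytes (two donor preparations) given fresh chemical daily at multiple concentrations, vehicle 0.2% DMSO. ABCB11 mRNA induction measured 6 h after dosing by qNPA chemiluminescence versus DMSO; cytotoxicity annotated from morphology.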

[16] = read-out: xenobiotic metabolism (CYP1A1), CYP1A1 (gene 1543); test: CLD_CYP1A1_24hr: CellzDirect (CLD) Gene Expression Assay for xenobiotic metabolism (CYP1A1) at 24 hours (AID 2283673);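 also: CYP1A1 mRNA level by quantitative nuclease protection with chemiluminescence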
How it was run: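 Primary human hepatocytes dosed daily with fresh solutions in 0.2% DMSO vehicle. mRNA measured at 24 h by quantitative nuclease protection assay with chemiluminescence; gain-of-signal fit versus DMSO, with morphology-based cytotoxicity flags.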

[17] = read-out: sulfotransferase (SULT2A), SULT2A1 (gene 6822); test: CLD_SULT2A_6hr: CellzDirect (CLD) Gene Expression Assay for sulfotransferase (SULT2A) at 6 hours (AID 2283669);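 also: hits raise transcript level above the DMSO vehicle baseline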
How it was run: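 Primary human hepatocytes from two donor preparations were dosed daily with chemicals or 0.2% DMSO and harvested at 6 h. Transcript induction read by qNPA chemiluminescence, fitted for gain of signal relative to DMSO; morphology-based cytotoxicity annotated.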

[18] = read-out: Cytochrome P450 (CYP24A1_1), CYP24A1 (gene 1591); test: LTEA_HepaRG_CYP24A1_1: Life Technologies and Expression Analysis (LTEA) Assay for Cytochrome P450 (CYP24A1_1) using HepaRG (AID 2283671; active = hit-call score of the fitted dose curve at least 0.9, where 1 is the maximum; inactive = score below 0.9); settings: mRNA level, 48 h; actives raise or lower the signal
How it was run: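 HepaRG, 48 h exposure, 8-pt half-log series from 100 uM in 0.5% DMSO, duplicates. Readout: TaqMan qRT-PCR of CYP24A1 mRNA, housekeeping-normalized (ACTB/GAPDH/POLR2A). Bidirectional curve fit vs DMSO baseline.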

[19] = read-out: xenobiotic metabolism (CYP1A2), CYP1A2 (gene 1544); test: CLD_CYP1A2_24hr: CellzDirect (CLD) Gene Expression Assay for xenobiotic metabolism (CYP1A2) at 24 hours (AID 2283683)
How it was run: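 Primary human hepatocytes from two donor preparations dosed daily with multiple concentrations of chemical, 0.2% DMSO vehicle. CYP1A2 mRNA at 24 h quantified by qNPA chemiluminescence; gain of signal analyzed relative to DMSO. Cytotoxicity flagged by phase-contrast morphology.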

Measured: AC50

Cytochrome P450 3A4 (Homo sapiens), sequence (P08684 whole entry, looked up): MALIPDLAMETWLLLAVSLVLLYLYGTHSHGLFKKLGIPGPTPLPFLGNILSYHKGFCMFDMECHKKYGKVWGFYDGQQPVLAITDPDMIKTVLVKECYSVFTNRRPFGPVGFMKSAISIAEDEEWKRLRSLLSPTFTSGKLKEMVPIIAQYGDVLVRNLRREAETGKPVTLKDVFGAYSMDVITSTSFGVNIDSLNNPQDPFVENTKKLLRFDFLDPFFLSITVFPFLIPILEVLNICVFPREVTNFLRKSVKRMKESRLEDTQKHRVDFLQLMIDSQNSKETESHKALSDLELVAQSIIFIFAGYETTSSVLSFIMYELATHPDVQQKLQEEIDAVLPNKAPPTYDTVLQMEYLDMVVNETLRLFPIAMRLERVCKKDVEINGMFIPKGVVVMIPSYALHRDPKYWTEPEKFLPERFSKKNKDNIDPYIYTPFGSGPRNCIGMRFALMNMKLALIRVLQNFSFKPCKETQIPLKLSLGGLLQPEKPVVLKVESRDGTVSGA
Glyceraldehyde-3-phosphate dehydrogenase (Homo sapiens), sequence (P04406 whole entry, looked up): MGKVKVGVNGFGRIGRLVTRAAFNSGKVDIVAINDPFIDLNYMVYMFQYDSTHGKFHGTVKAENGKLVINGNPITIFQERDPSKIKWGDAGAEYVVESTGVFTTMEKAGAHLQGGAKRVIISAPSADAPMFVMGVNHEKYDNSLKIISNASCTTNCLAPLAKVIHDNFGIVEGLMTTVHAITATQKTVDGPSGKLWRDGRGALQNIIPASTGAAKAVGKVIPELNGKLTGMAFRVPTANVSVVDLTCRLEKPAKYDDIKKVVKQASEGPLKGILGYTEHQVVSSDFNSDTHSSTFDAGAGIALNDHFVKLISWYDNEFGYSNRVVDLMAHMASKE

Cc1nn(-c2cc(NS(C)(=O)=O)c(Cl)cc2Cl)c(=O)n1C(F)F
active: [7] 4.25 µM | [8] 56.9 µM | [9] 1.62 µM
inactive: [1] | [2] | [3] | [4] | [5] | [6] | [10] | [11]

CCOP(=S)(OCC)Oc1ccc([N+](=O)[O-])cc1
active: [12] 15.5 µM | [1] 2.19 µM | [7] 2.58 µM | [8] 6.3 µM | [9] 2.2 µM
inactive: [13] | [5] | [14] | [11]

COP(=O)(OC)SCn1c(=O)oc2cc(Cl)cnc21
active: [12] 7.84 µM | [8] 51.1 µM
inactive: [1] | [13] | [2] | [15] | [11]

CNC(=O)ON=C(SC)C(=O)N(C)C
inactive: [2] | [3] | [4] | [5] | [6] | [7] | [8] | [9] | [14] | [11]

CCNc1nc(Cl)nc(NC(C)(C)C#N)n1
inactive: [1] | [2] | [5] | [16] | [15] | [8] | [9] | [14] | [11]
active: [7] 3.62 µM

CCOC(=O)COc1cc(-c2nn(C)c(OC(F)F)c2Cl)c(F)cc1Cl
inactive: [1] | [2] | [5] | [16] | [15] | [11]
active: [7] 2.63 µM | [8] 0.201 µM | [9] 3.97 µM

CC(C1CC1)C(O)(Cn1cncn1)c1ccc(Cl)cc1 (stereo not given)
active: [1] 0.00638 µM | [7] 1.28 µM | [8] 57.6 µM
inactive: [2] | [5] | [15] | [10] | [11]

CCc1cccc(CC)c1N(COC)C(=O)CCl
inactive: [2] | [3] | [17] | [18] | [5] | [15] | [19] | [11]
active: [16] 3.06 µM | [7] 2.58 µM | [8] 35.4 µM | [9] 1.93 µM

COP(=O)(OC)C(O)C(Cl)(Cl)Cl (stereo not given)
active: [8] 168 µM
inactive: [2] | [3] | [4] | [5] | [15] | [11]

CCCOc1nn(C(=O)NS(=O)(=O)c2ccccc2C(=O)OC)c(=O)n1C
inactive: [2] | [3] | [5] | [6] | [7] | [8] | [14]
